This passage reports growth results from PubChem BioAssay (NCI).

Among the test systems are SR leukemia; RPMI-8226 leukemia; OVCAR-8 ovarian; OVCAR-5 ovarian; OVCAR-4 ovarian; SK-OV-3 ovarian; IGROV1 ovarian; OVCAR-3 ovarian; HS 578T breast; NCI/ADR-RES ovarian.
Assay in all cases: NCI-60 one-dose screen, 48 h (100 = growth as untreated, 0 = no growth, -100 = all killed)
Settings in all cases: 10 µM unless noted

This is part of a sample that, as a whole, favours compounds with a hit. Of some 83,000 tested, about 20% had one in any assay.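 48-hour exposure, single concentration, 96-well plates; percent growth endpoint where 0 means no net growth. Active: below 10.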 Unmarked numbers belong to inactive results. Calls of active or inactive are those of the source.

For `CCN1C(=O)N(CC)C2NC(SC)=NC21` (stereo not given), the growth in the assay on SR leukemia was 107%; in the assay with RPMI-8226 leukemia, 157%; in the assay on OVCAR-8 ovarian, 104%; in the assay with OVCAR-5 ovarian, 88.9%; with OVCAR-4 ovarian, 103%; in the assay on SK-OV-3 ovarian it was 104%. Besides, the growth in the assay on IGROV1 ovarian was 102%; with OVCAR-3 ovarian, 102%; in the assay with HS 578T breast, 94.1%; with NCI/ADR-RES ovarian, 99.7%.
For the compound `Cc1c2c(cc[n+]1Cc1ccccc1)c1ccc(OCC3CCCCC3)cc1n2CC1CCCCC1`, the growth with SR leukemia is -57.7% (active); in the assay on RPMI-8226 leukemia it was -45.2% (active); with OVCAR-8 ovarian it was -90.1% (active); in the assay with OVCAR-5 ovarian, -95.5% (active); with OVCAR-4 ovarian it was -94.3% (active); in the assay on SK-OV-3 ovarian, -53.4% (active). Besides, the growth in the assay with IGROV1 ovarian is -70.6% (active); in the assay with OVCAR-3 ovarian, -100% (active); in the assay on HS 578T breast, -36.2% (active); in the assay with NCI/ADR-RES ovarian it was 31.5%.
Turning to `CCOC(=O)c1c(O)cc(-c2ccccc2)cc1-c1sc(N(C)Cc2ccccc2)nc1Cl`, the growth in the assay on SR leukemia is 93.4%; in the assay on RPMI-8226 leukemia, 95.2%; in the assay with OVCAR-8 ovarian, 97.8%; in the assay on OVCAR-5 ovarian it was 89.4%; in the assay on OVCAR-4 ovarian it was 102%; in the assay with SK-OV-3 ovarian, 95.7%. In addition, the growth in the assay on IGROV1 ovarian was 108%; in the assay on OVCAR-3 ovarian it was 106%; in the assay with HS 578T breast, 88.6%; in the assay with NCI/ADR-RES ovarian, 102%.
Regarding `O=S(=O)(NCCCNc1nccc(-c2c(-c3cccc(O)c3)nc3occn23)n1)c1ccc(Br)cc1`, the growth was 89.8% with SR leukemia; 86.4% with RPMI-8226 leukemia; 86% in the assay with OVCAR-8 ovarian; 137% with OVCAR-5 ovarian; 118% in the assay with OVCAR-4 ovarian; 94% in the assay with SK-OV-3 ovarian. Further, the growth in the assay on IGROV1 ovarian was 79.2%; in the assay with OVCAR-3 ovarian, 102%; with HS 578T breast it was 91.6%; in the assay with NCI/ADR-RES ovarian, 107%.
For `O=C(N/N=C/c1cccnc1)c1ccccc1Nc1cccc(C(F)(F)F)c1`, the growth in the assay on SR leukemia was -15.3% (active); with RPMI-8226 leukemia, 71.1%; in the assay on OVCAR-8 ovarian it was 83.1%; with OVCAR-5 ovarian, 96.4%; with OVCAR-4 ovarian, 70.3%; with SK-OV-3 ovarian, 80.3%. Moreover, the growth in the assay on IGROV1 ovarian is 91.4%; with OVCAR-3 ovarian, 75.4%; in the assay with HS 578T breast, 100%; with NCI/ADR-RES ovarian, 79%.
Consider `Cc1nn(-c2ccccc2)c(N2CCOCC2)c1/C=N/N=c1\sc2ccccc2n1C`, for which the growth in the assay on SR leukemia is 36.7%; in the assay with RPMI-8226 leukemia, 52.9%; in the assay with OVCAR-8 ovarian, 93.9%; in the assay on OVCAR-5 ovarian it was 82%; in the assay on OVCAR-4 ovarian, 98.6%; with SK-OV-3 ovarian, 76.9%. Further, the growth is 89.5% in the assay on IGROV1 ovarian, 104% with OVCAR-3 ovarian, 91.2% in the assay with HS 578T breast and 94.9% in the assay on NCI/ADR-RES ovarian.
Regarding `COc1ccc(-c2nc(N/N=C/c3ccco3)nc(N3CCOCC3)c2C#N)cc1`, the growth is 60.2% in the assay on SR leukemia; 64% in the assay on RPMI-8226 leukemia; 88.6% in the assay with OVCAR-8 ovarian; 89.6% in the assay on OVCAR-5 ovarian; 78% in the assay with OVCAR-4 ovarian; 64.6% in the assay on SK-OV-3 ovarian. Besides, the growth with IGROV1 ovarian was 37.3%; in the assay with OVCAR-3 ovarian, 70.2%; in the assay with HS 578T breast, 80.6%; in the assay with NCI/ADR-RES ovarian it was 86.4%.
Take `CCC(C)C(N)C(=O)NNc1n[nH]c(=S)n1N` (stereo not given): the growth with SR leukemia is 99.7%; in the assay with RPMI-8226 leukemia it was 99.9%; in the assay with OVCAR-8 ovarian, 97.8%; in the assay on OVCAR-5 ovarian, 99.2%; with OVCAR-4 ovarian, 102%; with SK-OV-3 ovarian, 99.3%. Moreover, the growth with IGROV1 ovarian was 105%; in the assay with OVCAR-3 ovarian it was 107%; with HS 578T breast it was 91.6%; in the assay on NCI/ADR-RES ovarian it was 102%.
For the compound `Fc1ccc(C2CC(c3cccc(Nc4ccncc4)c3)=NN2c2cc(Cl)cc(Cl)c2)cc1` (stereo not given), the growth in the assay with SR leukemia was 2.89% (active); in the assay with RPMI-8226 leukemia, 20.9%; in the assay on OVCAR-8 ovarian, -18.3% (active); with OVCAR-5 ovarian, 87.5%; in the assay on OVCAR-4 ovarian it was 15.8%; in the assay on SK-OV-3 ovarian, 83.3%. For the same compound, the growth is 25.1% with IGROV1 ovarian, 62.1% with OVCAR-3 ovarian, 57.8% in the assay with HS 578T breast and 64.3% in the assay on NCI/ADR-RES ovarian.
As for `CC1(C)CN(Cc2ccccc2)CCN1Cc1ccccc1`, the growth in the assay with SR leukemia was 95.8%; in the assay with RPMI-8226 leukemia, 98%; with OVCAR-8 ovarian, 104%; in the assay on OVCAR-5 ovarian it was 103%; in the assay with OVCAR-4 ovarian, 113%; in the assay with SK-OV-3 ovarian, 122%. The growth is 101% in the assay with IGROV1 ovarian, 106% in the assay with OVCAR-3 ovarian, 99.1% with HS 578T breast and 105% in the assay on NCI/ADR-RES ovarian.
For the compound `O=S(=O)(NCCCNc1nccc(-c2c(-c3ccc(F)c(O)c3)nc3sccn23)n1)c1ccc(F)cc1`, the growth is -7.44% (active) in the assay on SR leukemia; -47.7% (active) with RPMI-8226 leukemia; -11.9% (active) in the assay on OVCAR-8 ovarian; 24.4% in the assay with OVCAR-5 ovarian; 3.86% (active) in the assay on OVCAR-4 ovarian; 17.9% in the assay with SK-OV-3 ovarian. Besides, the growth with IGROV1 ovarian is 0.863% (active); with OVCAR-3 ovarian, 20.8%; in the assay with HS 578T breast, 3.15% (active); in the assay on NCI/ADR-RES ovarian it was 48.2%.
As for `O=C(Nc1nc2ccc(C(=O)N3CCN(c4ccc(Cl)c(Cl)c4)CC3)cc2s1)c1ccc(NCCc2ccccc2)c([N+](=O)[O-])c1`, the growth with SR leukemia is 98.4%; with RPMI-8226 leukemia it was 85.5%; with OVCAR-8 ovarian, 97.3%; in the assay on OVCAR-5 ovarian, 91.3%; in the assay with OVCAR-4 ovarian, 87.3%; with SK-OV-3 ovarian it was 107%. Moreover, the growth is 82% in the assay on IGROV1 ovarian, 111% with OVCAR-3 ovarian, 93.5% with HS 578T breast and 101% in the assay on NCI/ADR-RES ovarian.
Regarding `CCN1C(=O)/C(=c2\sc3n(c2=O)NC2C(N=3)N(CC)C(=O)N2CC)c2ccccc21` (stereo not given), the growth in the assay with SR leukemia is 22.7%; in the assay with RPMI-8226 leukemia it was 64.9%; with OVCAR-8 ovarian it was 46.5%; with OVCAR-5 ovarian, 53.8%; in the assay on OVCAR-4 ovarian, 46%; in the assay with SK-OV-3 ovarian it was 70.2%. Further, the growth was 41.6% in the assay on IGROV1 ovarian, -12.7% (active) in the assay with OVCAR-3 ovarian, 37% in the assay on HS 578T breast and 12.1% in the assay with NCI/ADR-RES ovarian.
For `C/C(=C(/c1ccccc1)c1ccc(OCC(O)CN2CCOCC2)cc1)c1ccccc1` (stereo not given), the growth in the assay with SR leukemia was 47.2%; in the assay on RPMI-8226 leukemia, 75%; in the assay with OVCAR-8 ovarian it was 88.5%; in the assay with OVCAR-5 ovarian, 87.2%; in the assay with OVCAR-4 ovarian it was 89.3%; with SK-OV-3 ovarian it was 91.3%. Also, the growth with IGROV1 ovarian is 96.2%; with OVCAR-3 ovarian it was 90.4%; in the assay on HS 578T breast it was 90.8%; in the assay on NCI/ADR-RES ovarian, 93.2%.
Take `O=C(CCN1CCCC1)Nc1ccc2c(NCc3ccc(F)cc3)c3ccccc3nc2c1`: the growth in the assay with SR leukemia was -13.2% (active); in the assay on RPMI-8226 leukemia, -34.8% (active); in the assay on OVCAR-8 ovarian, 2.58% (active); in the assay on OVCAR-5 ovarian it was 2.2% (active); with OVCAR-4 ovarian, -30.9% (active); in the assay on SK-OV-3 ovarian, -5.63% (active). Also, the growth was -2.1% (active) in the assay with IGROV1 ovarian, -46.5% (active) with OVCAR-3 ovarian, -9.73% (active) with HS 578T breast and 70.3% in the assay on NCI/ADR-RES ovarian.
For `O=C1NC(=S)NC(=O)C1=Cc1cn(Cc2ccccn2)c2ccccc12`, the growth in the assay with SR leukemia was 13.1%; in the assay on RPMI-8226 leukemia, 91.2%; with OVCAR-8 ovarian, 51.7%; with OVCAR-5 ovarian, -4.45% (active); in the assay on OVCAR-4 ovarian, 80.8%; in the assay with SK-OV-3 ovarian, 85.5%. Also, the growth with IGROV1 ovarian is 11.3%; in the assay on OVCAR-3 ovarian it was 33.5%; with HS 578T breast, 81.9%; in the assay on NCI/ADR-RES ovarian, 85.1%.
Take `CC[C@@]12C=CCN3CC[C@]4(c5cc(NC(=O)COc6cc(OCC(=O)Nc7cc8c(cc7OC)N(C)[C@H]7[C@@](O)(C(=O)OC)[C@H](OC(C)=O)[C@]9(CC)C=CCN%10CC[C@]87[C@@H]%109)cc7oc(-c8ccccc8)cc(=O)c67)c(OC)cc5N(C)[C@@H]4[C@](O)(C(=O)OC)[C@H]1OC(C)=O)[C@H]32`: the growth was 10.6% with SR leukemia; 8.92% (active) with RPMI-8226 leukemia; 28.8% in the assay on OVCAR-8 ovarian; 30.2% in the assay on OVCAR-5 ovarian; 28.8% with OVCAR-4 ovarian; 23.5% in the assay with SK-OV-3 ovarian. The growth in the assay with IGROV1 ovarian was -70% (active); with OVCAR-3 ovarian it was -26.8% (active); in the assay with HS 578T breast, 39.4%; in the assay on NCI/ADR-RES ovarian, 95.5%.
With `c1ccc(-c2nn(-c3ccccc3)[n+](-c3ccccc3-c3ccccc3)n2)cc1`, the growth in the assay with SR leukemia is 8.06% (active); in the assay with RPMI-8226 leukemia, 15.3%; with OVCAR-8 ovarian, -32.8% (active); in the assay with OVCAR-5 ovarian, 37.1%; in the assay with OVCAR-4 ovarian, 22.3%; in the assay with SK-OV-3 ovarian, 36.5%. Further, the growth in the assay on IGROV1 ovarian was 30.9%; in the assay with OVCAR-3 ovarian, 1.32% (active); with HS 578T breast, 9.51% (active); in the assay with NCI/ADR-RES ovarian, 93.1%.
As for `Cc1ccc(/C=C/C(=O)c2ccc(N)cc2)c(C)c1`, the growth is -45.1% (active) in the assay on SR leukemia; 33% in the assay on RPMI-8226 leukemia; 17.3% in the assay with OVCAR-8 ovarian; 103% in the assay with OVCAR-5 ovarian; 73% with OVCAR-4 ovarian; 122% in the assay on SK-OV-3 ovarian. Moreover, the growth in the assay with IGROV1 ovarian is 12%; in the assay with OVCAR-3 ovarian, 21.7%; in the assay with HS 578T breast, 100%; in the assay with NCI/ADR-RES ovarian it was 62.2%.
As for `Clc1cc(Cl)cc(N2N=C(c3cccc(Nc4ccncc4)c3)CC2c2ccc3c(c2)OCO3)c1` (stereo not given), the growth is 2.87% (active) with SR leukemia; 11.3% with RPMI-8226 leukemia; -21% (active) in the assay on OVCAR-8 ovarian; 86.7% in the assay on OVCAR-5 ovarian; 14.9% in the assay on OVCAR-4 ovarian; 74.1% with SK-OV-3 ovarian. Besides, the growth in the assay with IGROV1 ovarian was 2.89% (active); in the assay on OVCAR-3 ovarian, 52.3%; in the assay with HS 578T breast, 50.6%; with NCI/ADR-RES ovarian, 66.9%.
For `COC(=O)CCCCCCCCC1(C)C=CC(C(C)O)=CC1` (stereo not given), the growth is 89.8% in the assay with SR leukemia; 103% with RPMI-8226 leukemia; 105% in the assay on OVCAR-8 ovarian; 120% in the assay on OVCAR-5 ovarian; 110% with OVCAR-4 ovarian; 110% with SK-OV-3 ovarian. Also, the growth in the assay on IGROV1 ovarian is 99.7%; in the assay with OVCAR-3 ovarian, 111%; with HS 578T breast, 117%; with NCI/ADR-RES ovarian it was 102%.
